Test [1] is described as follows: qHTS profiling of the MIPE4 collection as inhibitors of Plasmodium falciparum (3D7) proliferation (AID 743344).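 Also: scaled between DMSO vehicle wells and 0.29 µM artemisinin as full inhibition.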 As to conditions: P. falciparum 3D7 in erythrocytes, SYBR Green DNA fluorescence, 72 h; at 28.5 µM unless noted. A digest of the protocol:
(§1)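 Erythrocytes infected with P. falciparum (0.3% parasitemia, 2.5% hematocrit) incubated with compounds 72 h at 37 C, 5% CO2. Lysis with saponin/Triton buffer containing SYBR Green I, overnight at room temperature in the dark; DNA fluorescence (485/535 nm) normalised to 0.29 uM artemisinin and DMSO.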
(Quantitative high-throughput screening tests each substance at several concentrations.)

The nature of test [2]: qHTS profiling of the MIPE4 collection as inhibitors of Plasmodium falciparum (DD2) proliferation (AID 743345). Conditions: P. falciparum Dd2 in erythrocytes, SYBR Green DNA, 72 h; at 28.5 µM unless noted. A digest of the protocol:
as §1

Test [3] in a line: qHTS profiling of the MIPE4 collection as inhibitors of Plasmodium falciparum (DD2) proliferation (Rep 2) (AID 743346). As to conditions: P. falciparum Dd2 in erythrocytes, SYBR Green DNA, 72 h; at 28.5 µM unless noted. A digest of the protocol:
as §1

Test [4] in a line: High-throughput drug toxicity screening in the BPDCN cell line Gen2.2 (AID 1224824). As to conditions: Gen2.2 BPDCN cells; at 45.8 µM (top of the series) unless noted. A digest of the protocol:
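Gen2.2 cells (500/well) in phenol red-free RPMI with 10% FBS were exposed to compounds for 48 h at 37 °C, 5% CO2. Viability was read by CellTiter-Glo luminescence and normalized to DMSO (100%) and 9.2 uM bortezomib (0%).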

Test [5] in a line: qHTS assay for measurement of the activity of small molecule inhibitors on Zika virus induced Caspase-3 activity in human iPSC derived neural progenitor cells (hNPCs) (AID 1224857; active = well fitted curve in the direction sought with a large enough effect; an effect the other way counts as inactive or inconclusive; also: % of control where 0% means no effect; nearly all actives have a fitted effect of over 65% in size). In outline: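 After overnight (16–20 h) culture at 350 cells/well, hNPCs get compound, then ZIKV 2 FFU/cell one hour later. Six hours on, Caspase-Glo 3/7 is added and luminescence measured.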
Test [6] is described as follows: qHTS assay for measurement of the activity of small molecule inhibitors on Zika virus induced Caspase-3 activity in human astrocytoma cells (AID 1224859; active = well fitted curve in the direction sought with a large enough effect; an effect the other way counts as inactive or inconclusive;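 also: plate controls were ZIKV-infected untreated cells for no effect and uninfected cells for full effect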). A digest of the protocol:
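Inhibition of Zika-induced caspase-3/7 activity: SNB-19 cells, 1 h compound pretreatment, ZIKV 2 FFU/cell for 6 h at 37 C, Caspase-Glo luminescence read-out.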

A short description of test [7]: qHTS Screen of the MIPE 4.0 Collection Against Ewings Sarcoma (TC32) (AID 1259256; active = well fitted curve in the direction sought with a large enough effect; an effect the other way counts as inactive or inconclusive; also: nearly all actives have a fitted effect of over 45% in size; also: potency is read from the fitted curve at half-maximal effect). In outline:
(§2)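 After a 4 h attachment period in RPMI/5% FBS, cells were pin-dosed with test compounds; DMSO served as negative and 9.2 uM bortezomib (final) as positive control. Luminescent CellTiter-Glo signal at 48 h defined viability.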

The nature of test [8]: qHTS profiling for inhibitors of Plasmodium falciparum (3D7) proliferation (AID 743322).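 Also: infected erythrocytes exposed to compound for 72 h before lysis; 100% = DMSO vehicle wells and 0% = 0.29 µM artemisinin.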 As to conditions: P. falciparum 3D7 proliferation; at 28.7 µM (top of the series). In outline:
as §1

Test [9] can be described thus: qHTS profiling for inhibitors of Plasmodium falciparum (DD2) proliferation (AID 743323). As to conditions: lower = more inhibition; at 28.7 µM (top of the series). A digest of the protocol:
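Parasite proliferation measured via DNA-dye fluorescence, as uninfected erythrocytes lack DNA. Cultures at 0.3% parasitemia and 2.5% hematocrit incubated 72 h with compound; signal scaled between vehicle and 0.29 uM artemisinin wells.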

A short description of test [10]: qHTS profiling for inhibitors of Plasmodium falciparum (HB3) proliferation (AID 743324; active = well fitted curve in the direction sought with a large enough effect; an effect the other way counts as inactive or inconclusive;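 also: 100% = DMSO vehicle wells and 0% = artemisinin-treated control wells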). As to conditions: Plasmodium falciparum HB3 blood-stage proliferation; at 28.7 µM (top of the series). In outline:
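P. falciparum HB3 grown in erythrocytes (0.3% parasitemia, 2.5% hematocrit final) with compound for 72 h at 37 C, 5% CO2. Parasite DNA detected by SYBR Green after saponin/triton lysis overnight; normalized to 0.29 uM artemisinin and DMSO.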

Test [11] is described as follows: qHTS profiling of the MIPE4 collection as inhibitors of Plasmodium falciparum (HB3) proliferation (AID 743347).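 Also: plate controls were DMSO vehicle wells for no effect and artemisinin wells for full effect.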 As to conditions: P. falciparum HB3 in erythrocytes, SYBR Green DNA, 72 h; at 28.5 µM unless noted. A digest of the protocol:
as §1

Test [12] is described as follows: Identifying Small Molecule Inhibitors of Pancreatic Cancer Stem Cells (SN12C, Spheroid) (AID 1259360; active = well fitted curve in the direction sought with a large enough effect; an effect the other way counts as inactive or inconclusive;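 also: 100% = DMSO-treated cells and 0% = wells without cells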). Conditions: Potency: SN12C spheroid viability. In outline:
(§3)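 Monolayer and spheroid cultures are compared. Spheroids form over 14 days in stem cell medium on hydrogel-coated low-attachment plates, then are exposed to compound for 48 h before CellTiter-Glo luminescence.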

Test [13] can be described thus: qHTS Screen of the MIPE 4.0 Collection Against Ewings Sarcoma (EW8) (AID 1259255; active = well fitted curve in the direction sought with a large enough effect; an effect the other way counts as inactive or inconclusive;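 also: 100% = DMSO-treated cells and 0% = medium-only wells without cells; nearly all actives have a fitted effect of over 35% in size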). In outline: as §2
A short description of test [14]: High-throughput drug toxicity screening in the BPDCN cell line Cal-1 (AID 1224825). Conditions: Cal-1 BPDCN cell viability, qHTS; at 45.8 µM (top of the series) unless noted. A digest of the protocol:
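500 Cal-1 cells/well, RPMI + glutamine + 10% FBS (phenol red-free); cpd added by pin tool; 48 h, 37C, 5% CO2; CTG 15 min RT, lumi read. Normalised: DMSO 100%, bortezomib 9.2 uM 0%.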

The nature of test [15]: qHTS Screen of the MIPE 4.0 Collection Against Ewings Sarcoma (TC71) (AID 1259253; active = well fitted curve in the direction sought with a large enough effect; an effect the other way counts as inactive or inconclusive;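 also: 100% = DMSO-treated cells and 0% = medium-only wells without cells; nearly all actives have a fitted effect of over 40% in size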). In outline:
as §2

Test [16] in a line: Identifying Small Molecule Inhibitors of Pancreatic Cancer Stem Cells (A2780, Spheroid) (AID 1259357; active = well fitted curve in the direction sought with a large enough effect; an effect the other way counts as inactive or inconclusive;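 also: compound exposure lasted 48 h before the ATP luminescence read; 100% = DMSO treated cells and 0% = wells without cells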). As to conditions: Potency: A2780 spheroid viability. In outline:
as §3

SMILES strings stand for the structures. Records with an inconclusive call do not appear. Activity calls are given as the source filed them. Unless noted, no rule for the calls is given here.

In [1], `Cn1c(N2CCCCS2(=O)=O)nc(C(=O)NCc2ccc(F)cc2)c(O)c1=O` yielded a parasite growth, % of DMSO control of 101%. Besides, the parasite growth remaining, % of DMSO control (lower = more inhibition) in [2] was 104%. In addition, in [3], the parasite growth, % of control (lower = inhibition) came to 83.1%. The cell viability, % of control (lower = more cytotoxic) in test [4] was determined as 60.2%. For the same molecule, the Potency result in test [5] and in test [6] was “inactive” each time. Besides, the Potency in [7] was 23.5 µM (active).

For the molecule `CC(C)[C@H](CO)Nc1nc(Nc2ccc(C(=O)O)c(Cl)c2)c2ncn(C(C)C)c2n1`, the remaining parasite growth % (stronger effect = lower value) in test [8] is 41.8%. The molecule also displayed an activity, percent of control in test [9] of 35.2%. In addition, the remaining proliferation (% of control), lower = more inhibition in test [10] is 28.6%. In test [1], this molecule displayed a parasite growth, % of DMSO control of 29.4%. Besides, in [2], the parasite growth remaining, % of DMSO control (lower = more inhibition) worked out at 51%. Moreover, in test [3], the parasite growth, % of control (lower = inhibition) came to 29.5%. Further, in test [11], the growth, % of control worked out at 18.3%. Further, the cell viability, % of control (lower = more cytotoxic) in test [4] worked out at 9.58%. Also, the Potency result in test [5], in [6] and in test [12] was “inactive” throughout.

For the molecule `CN[C@@H](C)C(=O)N[C@H]1CN(C(=O)CC(C)C)CC[C@H]2CC[C@@H](C(=O)NC(c3ccccc3)c3ccccc3)N2C1=O`, in [1], the parasite growth, % of DMSO control worked out at 69.1%. Moreover, the parasite growth remaining, % of DMSO control (lower = more inhibition) in [2] stood at 55%. This molecule also gave a parasite growth, % of control (lower = inhibition) in test [3] of 27.9%. Further, the growth, % of control in test [11] was determined as 72.2%. The cell viability, % of control (lower = more cytotoxic) in test [4] came out at 19.5%. Moreover, the Potency result in test [5], in [6] and in test [13] was “inactive” throughout.

Molecule `COc1cc(NC(=O)c2ccc(-c3ccc(Cl)cc3)o2)cc(OC)c1` yielded a parasite growth, % of DMSO control in test [1] of 97.8%. Besides, the parasite growth remaining, % of DMSO control (lower = more inhibition) in test [2] turned out to be 97.8%. Also, in test [3], the parasite growth, % of control (lower = inhibition) is 99.4%. In test [11], this molecule returned a growth, % of control of 94.4%. Moreover, the cell viability, % of control (lower = more cytotoxic) in test [4] was 9.04%. This molecule also came in with a viability (% of control) in [14] of 6.59%.

Molecule `CC(C)(C)C(=O)Oc1ccc2c(c1)nc(NC(=O)c1cccc([N+](=O)[O-])c1)n2CCCO` displayed a remaining parasite growth % (stronger effect = lower value) in test [8] of 92%. Also, the activity, percent of control in test [9] turned out to be 82%. The molecule also displayed a remaining proliferation (% of control), lower = more inhibition in [10] of 53.3%. The molecule also showed a parasite growth, % of DMSO control in test [1] of 21.2%. For the same molecule, the parasite growth remaining, % of DMSO control (lower = more inhibition) in test [2] was found to be 46.4%. The molecule also returned a parasite growth, % of control (lower = inhibition) in [3] of 22.2%. This molecule also registered a growth, % of control in [11] of 10.6%. The cell viability, % of control (lower = more cytotoxic) in test [4] amounted to 190%. For the same molecule, the Potency result in test [5], in test [6], in [15], in test [7], in test [16] and in [12] was “inactive” in each case.

Take `N#Cc1ccc(NC(=O)Nc2ccccc2Br)c2n[nH]nc12`: the remaining parasite growth % (stronger effect = lower value) in test [8] is 66.9%. Moreover, the activity, percent of control in [9] was found to be 69.6%. This molecule also displayed a remaining proliferation (% of control), lower = more inhibition in test [10] of 37.3%. In [1], the parasite growth, % of DMSO control turned out to be 7.67%. Further, in test [2], the parasite growth remaining, % of DMSO control (lower = more inhibition) stood at 65.9%. This molecule also returned a parasite growth, % of control (lower = inhibition) in test [3] of 21.8%. For the same molecule, the growth, % of control in test [11] stood at 7.81%. In addition, the cell viability, % of control (lower = more cytotoxic) in test [4] is 183%. Also, the Potency result in test [5] and in test [6] was “inactive” each time.

The molecule `N[C@H](CSC(c1ccccc1)(c1ccccc1)c1ccccc1)C(=O)O` showed a parasite growth, % of DMSO control in test [1] of 10.7%. For the same molecule, the parasite growth remaining, % of DMSO control (lower = more inhibition) in test [2] stood at 86.8%. Moreover, in test [3], the parasite growth, % of control (lower = inhibition) was 16.2%. Moreover, the growth, % of control in [11] turned out to be 4.68%. Also, in test [4], the cell viability, % of control (lower = more cytotoxic) is 68.6%. In addition, the viability (% of control) in test [14] is 12%. Besides, the Potency entry in test [7] was “inactive”.

In turn, `O=C(O)c1ccc(-c2cc3cccnc3c(-c3ccc4nonc4c3)n2)cc1` yielded a remaining parasite growth % (stronger effect = lower value) in [8] of 98.1%. In addition, the activity, percent of control in test [9] came to 92.9%. Also, in [10], the remaining proliferation (% of control), lower = more inhibition came to 93.9%. In [1], this molecule came in with a parasite growth, % of DMSO control of 15.8%. Besides, the parasite growth remaining, % of DMSO control (lower = more inhibition) in test [2] was found to be 53.9%. Besides, the parasite growth, % of control (lower = inhibition) in test [3] is 37.1%. The same molecule displayed a growth, % of control in test [11] of 3.01%. For the same molecule, the cell viability, % of control (lower = more cytotoxic) in test [4] is 30.2%. The Potency result in [5], in test [6] and in test [12] was “inactive” throughout. In test [7], the Potency is 26.4 µM (active).

Source of the values: PubChem BioAssay (NCATS).
